Screening results: PubChem BioAssay, National Center for Advancing Translational Sciences (NCATS)
The list is not random: actives were taken first. Their share in the collection is about 9.3%.
NPC1 promoter act: qHTS Assay for NPC1 Promoter Activators; Huh7 NPC1 promoter luciferase reporter, 24 h; Potency, µM (doses to about 9.22 µM), for inactives: top-dose activation, actives largely listed as activators; 320,000 tested, 2.4% active; AID 485313, 2010; further: % of control where 0% means no effect; nearly all actives have a fitted effect of over 60% in size
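Stable NPC1-promoter luciferase Huh7 line; cpd (DMSO) 24 h, 37 °C, 5% CO2; Amplite luciferase reagent 10 min RT; luminescence readout. qHTS format.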
ELG1 repair inh: qHTS screen for small molecules that inhibit ELG1-dependent DNA repair in human embryonic kidney (HEK293T) cells expressing luciferase-tagged ELG1; HEK293T ELG1-luciferase reporter, luminescence, 16 h; DNA damage induced by 5-fluorouridine; Potency, µM (highest dose often 46.1 µM), for inactives: top-dose activity change, negative = inhibition, hits mostly inhibitors; 330,000 tested, 2.3% active; AID 504467, 2011; further: on the % scale 0 is the no-effect control and ±100 the full control effect; nearly all actives have a fitted effect of over 55% in size
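Cells (2,000 per well) received 5-fluorouridine plus test compound or DMSO and were incubated 16 hr at 37 °C, 5% CO2. Luciferase activity was read by luminescence 30 min after ONE-Glo addition; signal suppression marked inhibition of damage-induced ELG1 function.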
Rab9 prom act: qHTS Assay for Rab9 Promoter Activators; Potency, µM (doses to about 9.22 µM), for inactives: at the top dose activation, negative = inhibition, most hits filed as activators; 320,000 tested, 2.8% active; Huh7 Rab9 promoter-luciferase reporter, luminescence, 24 h; further: % of control where 0% means no effect; nearly all actives have a fitted effect of over 60% in size
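Huh7 cells stably carrying Rab9 promoter–luciferase reporter, plated 1500 cells/well, compound added after 2 h and incubated 24 h at 37 °C; luciferase luminescence then read after 10 min with detection reagent.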
SMN2 splice enh: qHTS Assay for Enhancers of SMN2 Splice Variant Expression; HEK293 SMN2-luciferase splicing reporter, luminescence, 30-36 h; Potency, µM (doses to about 46.1 µM), for inactives: top-dose activity change, positive = activation, hits mostly activators; 210,000 tested, 2.8% active; further: % of control where 0% means no effect; nearly all actives have a fitted effect of over 55% in size
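qHTS luciferase splicing reporter: luminescence rises when SMN2 exon 7 is included in transfected HEK293 cells. Compound exposure lasted 30-36 h at 37C, with 4.5 mM final sodium butyrate as control, followed by a ONE-Glo read.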
FLuc counter: qHTS profiling assay for firefly luciferase inhibitor/activator using purifed enzyme and Km concentrations of substrates (counterscreen for miR-21 project); purified FLuc, Km substrates, luminescence inhibition; AID 588342, 2011; Potency, µM (doses to about 57.5 µM), inactives show at the highest dose activity change, negative = inhibition, hits mostly inhibitors; 360,000 tested, 6.9% active; Luciferin 4-monooxygenase (Photinus pyralis), P08659;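 further: plate controls were vehicle for no effect and reference inhibitor for full effect; nearly all actives have a fitted effect of over 55% in size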
Target sequence (P08659 whole entry, looked up): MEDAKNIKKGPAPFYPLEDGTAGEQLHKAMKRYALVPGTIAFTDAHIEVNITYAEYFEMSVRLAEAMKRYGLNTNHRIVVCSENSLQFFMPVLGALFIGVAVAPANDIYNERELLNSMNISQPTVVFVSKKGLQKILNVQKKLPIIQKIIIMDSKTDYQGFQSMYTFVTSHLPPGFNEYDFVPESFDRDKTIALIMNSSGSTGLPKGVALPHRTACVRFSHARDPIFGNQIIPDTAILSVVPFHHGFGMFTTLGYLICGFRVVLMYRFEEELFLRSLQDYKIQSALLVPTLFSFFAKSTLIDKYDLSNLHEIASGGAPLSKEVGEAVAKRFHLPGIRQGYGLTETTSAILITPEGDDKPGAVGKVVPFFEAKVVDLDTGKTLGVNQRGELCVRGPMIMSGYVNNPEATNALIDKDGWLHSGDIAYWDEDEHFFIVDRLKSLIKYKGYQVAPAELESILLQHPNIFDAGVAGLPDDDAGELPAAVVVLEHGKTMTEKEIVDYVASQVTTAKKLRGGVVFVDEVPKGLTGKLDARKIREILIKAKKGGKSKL
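Purified P. pyralis luciferase, 10 nM final, with Km-level 10 uM D-luciferin and 10 uM ATP in 50 mM Tris acetate pH 7.5, 10 mM Mg acetate, 0.01% Tween-20, 0.05% BSA; 6-point qHTS titration about 60 µM downward; luminescence read.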
ELG1 genotoxic: qHTS screen for small molecules that induce genotoxicity in human embryonic kidney (HEK293T) cells expressing luciferase-tagged ELG1. Potency, µM (doses to about 46 µM), without a hit: at the top dose activity change, positive = activation, actives largely listed as activators. HEK293T ELG1-luciferase reporter, luminescence, 16 h. 330,000 tested, 1.3% active; further: % of control where 0% means no effect; nearly all actives have a fitted effect of over 60% in size
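Step 1: seed 2,000 HEK293T ELG1-luciferase cells per well. Step 2: add compound or DMSO, incubate 16 hr at 37 °C. Step 3: ONE-Glo, 30 min at room temperature, read luminescence.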
Starred values were filed as active, the others as inactive; ? = inconclusive; / = not tested or not shown. The call rests on the fitted dose curve; in most records, active means well fitted curve in the direction sought with a large enough effect; inconclusive means small, poorly fitted or top-dose-only effect, or another doubt; inactive means no such curve, though single readings can be large; an effect the other way counts as inactive or inconclusive. Potency means the concentration at half of the fitted maximal effect.

SMILES	NPC1 promoter act	ELG1 repair inh	Rab9 prom act	SMN2 splice enh	FLuc counter	ELG1 genotoxic
Cc1cccc(C2Nc3ccccc3C(=O)N2CCc2ccccc2)n1 (configuration not stated)	2%	18%	15%	?	?	0%
Cc1ccc(NC(=O)c2csc(-c3ccccc3)c2C)cc1	0.11µM*	?	0.32µM*	-4%	0.095µM*	?
COc1ccc(NC(=O)c2nnn(CC(=O)Nc3cc(C)cc(C)c3)c2N)c(OC)c1	/	/	/	7%	-12%	/
COc1ccc2[nH]c(C(=O)Nc3ccc(C)c(F)c3)cc2c1	?	?	?	/	?	-6%
Cc1ccc(S(=O)(=O)NC2(C(F)(F)F)NC(=O)N(c3ccccc3F)C2=O)cc1 (configuration not stated)	-4%	-8%	-1%	/	2%	-1%
O=C(NCc1ccncc1)C(=O)NCC1OCCN1S(=O)(=O)c1ccc(F)cc1 (configuration not stated)	-3%	-3%	10%	/	1%	-2%
CCCn1c(O)c(C=Nc2ccccc2)sc1=S	14%	?	?	/	21µM*	?
O=C(O)c1cccc(CSc2nnc(Cc3ccccc3)o2)c1	28%	?	?	16µM*	19µM*	?
CCSc1nnc(-c2ccc(OC)cc2)o1	2.8µM*	?	2.8µM*	11µM*	7.6µM*	7.1µM*
Cn1c(CC(=O)Nc2ccc(Cl)cc2)nnc1SCC(=O)N1CCOCC1	-1%	8%	1%	/	-1%	1%
COc1cccc(/C=N/n2c(COc3ccccc3)n[nH]c2=S)c1	3%	-7%	-5%	/	1%	0%
CCN(Cc1ccccc1)C(=O)c1ccc(CS(=O)c2ccccc2C)o1 (configuration not stated)	1%	0%	9%	/	0%	-4%
CCOC(=O)N1CCN(C(=O)CSc2nnc(-c3ccc(C(C)(C)C)cc3)o2)CC1	-1%	-8%	-1%	-12%	3.4µM*	0%
COc1ccc(-c2cc(C(=O)N3CCCCC3)c3ccccc3n2)cc1	16%	?	17%	/	5.4µM*	1%
Cc1cc(Nc2ccccc2)n(-c2ccc(C(=O)O)cc2)n1	-4%	9%	-2%	-1%	-14%	2%
O=C(Cn1c(=O)[nH]c2ccccc2c1=O)N1CCN(Cc2ccc3c(c2)OCO3)CC1	-1%	23µM*	-16%	/	1%	-12%
Cc1ccc(-c2cc(-c3n[nH]c(=S)n3C)c3ccccc3n2)cc1	-1%	?	-8%	19%	11µM*	4%
O=C(Nc1ccc(N2CCCC2)cc1)c1cccc(-c2cc3ccccc3oc2=O)c1	6%	-6%	1%	-18%	11µM*	-2%
CC(C)(C)c1ccc(OCCC(=O)Nc2ccc(N3CCOCC3)cc2N2CCOCC2)cc1	2%	21µM*	-5%	/	?	-8%
S=c1[nH]nc(COc2ccc(Cl)cc2Cl)n1-c1ccccc1	-4%	-11%	-1%	/	6%	-2%
CN=C1S/C(=C\c2cn(CC(=O)OC)c3ccccc23)C(=O)N1C	11%	-6%	3%	16%	17µM*	10%
CS(=O)(=O)N1CCc2cc(C(=O)OCC(=O)c3ccccc3)ccc21	3.2µM*	?	3.5µM*	-4%	4.8µM*	13µM*
O=C(NC1CC1)c1cccc(S(=O)(=O)Nc2ccccc2F)c1	-3%	0%	-12%	/	0%	-14%
COc1ccc(C(=O)Nc2ccccc2N2CCN(C(=O)c3ccccc3)CC2)cc1Br	-3%	21µM*	7%	/	-4%	-21%
Cc1nc2ccccn2c1-c1nnco1	9%	-6%	2%	-1%	-1%	-1%
